# Tgondii IFNg = inhibitors of Toxoplasma gondii growth with IFN-gamma | hit rate 3.8% among 69,000 | Toxoplasma gondii growth in IFN-gamma-treated host cells; stronger effect = lower value | AID 1259416 | activity change, negative = inhibition, % (concentration not given with the values); in the data active = activity change below about -70%, passing the limit was not always enough;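 also: host cells are HeLa cells infected with Toxoplasma gondii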
# Starred values were filed as active, the others as inactive; ! = repeats disagree. Shown is part of a subset that was picked to be rich in hits.
SMILES,Tgondii IFNg
Cc1cc(C)cc(C(=O)N2CCCn3nnc(Cn4ccnc4)c3C2)c1,-2
CCCCCN1CC2CN(S(=O)(=O)c3ccccc3)CC21 (stereo not drawn),2
COc1cccc(CC2CC(c3ccccc3)=NO2)c1OCc1c(Cl)cccc1Cl (stereo not drawn),-96*
C[C@H](CO)N1C[C@H](C)[C@@H](CN(C)C(=O)Nc2cccc(F)c2)Oc2cc(C#CC3(O)CCCC3)ccc2S1(=O)=O,-93*
CCOC(=O)C1CCN(C(=O)c2sc(-c3cn(C(C)C)c4ncccc34)nc2C)CC1,-51
Cc1nn(Cc2nc(-c3ccc(NC(=O)c4ccccc4)cc3)oc2C)c(C)c1C,-93*
Cc1ccc(S(=O)(=O)N(C)Cc2nc(-c3ccccc3C)oc2C)c(C)c1,-13
COc1cccc(-n2c(=O)c(C(=O)NCc3ccc(F)cc3F)c(O)c3cccnc32)c1,50
CC(Cn1ccc2ccccc21)NCC(=O)Nc1cnccn1 (stereo not drawn),21
CC(NC(=O)c1nc(Nc2ccc(F)cc2)c2ccccc2n1)c1ccccc1 (stereo not drawn),-8
C[C@@H]1CN([C@@H](C)CO)S(=O)(=O)c2ccc(-c3ccc(F)cc3)cc2O[C@@H]1CN(C)Cc1ccccc1C(=O)O,214
COc1ccccc1Oc1ccccc1C(=O)O,0
COc1ccc(-c2cc(-c3ccc(OC)cc3)nc(-c3ccc(C)o3)c2)cc1,37
Cc1cnc(C(=O)N2C[C@H]3C[C@@H]4[C@@](C2)(CN(CC(C)C)S4(=O)=O)O3)cn1,417
Cc1ccc(Nc2cccc3ccccc23)cc1,-119*
CC1(C)CC2(CCCN(Cc3nc4c(c(=O)[nH]3)C3(CCCCC3)Cc3ccccc3-4)C2)CCO1 (stereo not drawn),-85*
COCCC1COC2(CCCN(C(=O)c3ccoc3)C2)C1 (stereo not drawn),-57
COc1ccccc1C(=O)N1CCN(c2nc(C)nc3ccc(N4CCOCC4)cc23)CC1,16
CC1CCN(C(=O)CN2C(=O)CCc3cc(S(=O)(=O)N4CCC(C)CC4)ccc32)CC1,-6
CCN(CC)CCn1ccnc1-c1nc[nH]c1C,8
Cc1ccoc1C(=O)N1CC(=O)N(C2CCCCC2)CC(OCc2ccccc2)C1 (stereo not drawn),-19
COc1cc(C(=O)Nc2ccc(N3CCCCC3)c(C(F)(F)F)c2)nc(OC)n1,-82*
COc1ccccc1N1CCN(C(=O)c2cc3cccnc3n(Cc3ccc(F)cc3)c2=O)CC1,42
CN(C)c1ccc(CNC(=O)c2nc(Nc3ccccc3)c3ccccc3n2)cc1,-70
COc1ccccc1-c1nc(Cn2nnc(C(=O)Nc3cc(F)ccc3C)c2C)c(C)o1,35
SMILES,Tgondii IFNg
CC[C@@H](Cn1nnc2ccccc2c1=O)NC(=O)Cc1ccccc1OC,-34
CCCNC(=O)N1CCN(Cc2nc(-c3ccc(C)cc3)oc2C)CC1,0
COc1ccccc1N1CCN(C(=S)c2ccccc2OC(F)(F)F)CC1,-27
O=C(Nc1ccc(N2CCOCC2)c(F)c1)c1ccnc(N2CCOCC2)c1,12
CC(=O)c1ccc(N2CCCCC2)c(NC(=S)Nc2cc(Cl)ccc2Cl)c1,55
COc1cc(C(=O)Nc2ccc3c(c2)N(C)CCC3)c(-n2cnnn2)cc1OC,12
Cc1nc(-c2ccc(F)cc2)sc1CCNC(=O)COc1ccc(Cl)cc1,-47
COc1cccc(-c2cc(C(=O)NCC3(C)CC(C)=NO3)[nH]n2)c1 (stereo not drawn),6
CN1C(=O)CCCC12CCCN(C(=O)c1ccc3ncccc3c1)C2 (stereo not drawn),2
Cc1c(CN(C)Cc2cccc(C(C)(C)C)c2O)cnn1C,-93*
O=C(C1CCCO1)N1CCC(NCCCn2ccc3ccccc32)CC1 (stereo not drawn),3
CCOc1cccc(C(=O)Nc2ccc(N3CCN(C(=O)c4ccco4)CC3)cc2)c1,-86*
CCOc1ccc(C2c3[nH]c4ccccc4c3CCN2C(=O)c2ccc(OC)cc2)cc1 (stereo not drawn),-76
CN1Cc2ncn(CC3CC3)c2C(COCC2CCOCC2)C1 (stereo not drawn),4
CCOC(=O)c1c(Sc2ccccc2)cnn1C(=O)Nc1cccc(Cl)c1,-79*
CC1(C)[C@]2(C(=O)NCc3cc(-c4ccco4)on3)CC[C@@]1(C)OC2=O,13
COc1cccc(CNC(=O)Nc2ccc(-c3nc(-c4ccccc4)co3)cc2)c1,72
CC1=C(C(=O)NCCCN2CCCC(C)C2)C2(CCN(S(C)(=O)=O)CC2)OC1=O (stereo not drawn),21
Cc1ccc(C(=O)Nc2ccc(-c3nc(Cn4cccn4)c(C)o3)cc2)c(C)c1,-59
COc1ccc(C2(C(=O)N3CCCC(O)(CO)C3)CC2)cc1 (stereo not drawn),4
COc1cc2[nH]c3c(=O)n(CC(=O)N4CCN(c5ncccn5)CC4)cnc3c2cc1OC,25
CCOc1ccccc1NC(=O)c1c(O)c2cccnc2n(-c2ccc(F)cc2)c1=O,65
COc1cccc(F)c1-c1nc2c(C)cccc2cc1CO,35
O=C(c1ccn(-c2ccc3ccc(-c4ccncc4)cn23)n1)N1CCCCC1,-33
Cc1noc(C)c1CCNc1ncc2c(n1)c1ccc(Cl)cc1n1ccnc21,-73*
O=C(c1ccc2c(c1)CCC(=O)N2Cc1ccccc1)N1CCN(c2ccccc2F)CC1,-102*

# Compound activity as filed in PubChem.
